Measurements as given in PubChem BioAssay AID1220 (Sanford-Burnham Center for Chemical Genomics, 2008).
Hit rate of the full screen: of about 190,000 compounds, about 1,300 (0.68%) were called active. The full list was thinned out, with actives kept by preference. A number with no mark means an inactive call. No stated cut-off is given here; in the data, active means inhibition above about 50%; inactive means the rest.

target: Mannose-6-phosphate isomerase (Homo sapiens) (UniProt P34949); experiment: human PMI inhibitors, high substrate, primary screen, biochemical, fluorescence intensity, high mannose 6-phosphate (AID 1220); settings: recombinant PMI enzyme, coupled fluorescence intensity; at 20 µM; active compounds read high
Sequence (P34949 whole entry, looked up): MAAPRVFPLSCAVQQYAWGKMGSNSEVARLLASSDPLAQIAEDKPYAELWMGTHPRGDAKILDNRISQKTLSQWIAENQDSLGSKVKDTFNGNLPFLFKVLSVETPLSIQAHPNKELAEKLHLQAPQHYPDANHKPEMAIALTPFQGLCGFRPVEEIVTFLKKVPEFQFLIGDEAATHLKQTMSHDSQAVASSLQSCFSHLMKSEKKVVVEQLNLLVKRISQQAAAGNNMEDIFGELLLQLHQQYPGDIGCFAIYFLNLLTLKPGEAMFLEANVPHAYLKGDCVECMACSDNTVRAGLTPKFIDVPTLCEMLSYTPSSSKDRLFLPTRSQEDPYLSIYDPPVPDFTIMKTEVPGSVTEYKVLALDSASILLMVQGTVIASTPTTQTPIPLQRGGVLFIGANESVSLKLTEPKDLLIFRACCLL

Going from `CCC(C)NC(=O)CNC(=S)N(Cc1ccccc1F)C1CCCCC1` (stereo unspecified) to `CN1CCCN(C(=O)CNC(=O)Cc2ccccc2)CC1`, the inhibition falls from 6.1% to 4.9%.

Going from `COc1ccc(NC(=O)CSc2nnc(-c3cccnc3)n2Cc2ccco2)c(OC)c1` to `COc1ccc(OC)c(NC(=O)Nc2ccccc2C)c1`, the inhibition falls from 8% to 1.9%.

Going from `c1ccc(OCCN2CCN(Cc3nc(-c4ccc5c(c4)OCO5)no3)CC2)cc1` to `c1ccc2c(Nc3ccc4c(c3)OCCO4)c3c(nc2c1)CCC3`, the inhibition rises from -4.3% to 12.8%.

Going from `CC(=O)Nc1ccc(NC(=O)CC2Nc3cccc4cccc(c34)NC2=O)cc1` (stereo unspecified) to `O=C(CC1Nc2cccc3cccc(c23)NC1=O)Nc1ccccc1` (stereo unspecified), the inhibition rises from -5.1% to 39%.

First: Brc1ccc(/C=N/c2nc3ccccc3n2CCN2CCOCC2)cc1
Second: O=C(CN1CCOCC1)N/N=C/c1cc2ccccc2nc1Cl
The inhibition of the first is lower: 9.4% for the first, 15.9% for the second.

Going from `C=CCn1c(=NC(=O)c2ccc(S(=O)(=O)N3CCc4ccccc4C3)cc2)sc2cc(S(N)(=O)=O)ccc21` to `C#CCn1c(=NC(=O)c2ccc(S(=O)(=O)N3CCCc4ccccc43)cc2)sc2cc(S(N)(=O)=O)ccc21`, the inhibition rises from 1.8% to 20.9%.

Compared with `N/C(=N\OC(=O)Oc1ccccc1)c1cccc([N+](=O)[O-])c1`, `O=c1c2ccccc2ncn1CCOc1ccccc1[N+](=O)[O-]` is higher in inhibition: -8.6% for the first, -2.8% for the second.

First: CCOC(=O)c1cc(NC(=O)Nc2ccccc2OC)c(C)nc1C
Second: NC(=O)c1ccccc1NC(=O)Nc1cccc2ccccc12
The inhibition of the first is lower: 6% for the first, 19% for the second.

Compared with `CCCCCn1c(N)c(-c2nc3ccccc3o2)c2c([N+](=O)[O-])nn(C)c(=O)c21`, `Cc1ccc(OCCn2cnc3ccccc3c2=O)c([N+](=O)[O-])c1` is higher in inhibition: -0.9% for the first, 0.1% for the second.

First: Cc1noc2ncnc(Oc3ccccc3Cl)c12
Second: CCOc1cc(C)cc2oc(=O)cc(-c3ccccc3)c12
The inhibition of the first is lower: 0% for the first, 6.3% for the second.

First: COc1cccc(CN(C)C(=S)Nc2cccc(C)c2)c1
Second: COc1cccc(NC(=O)NC2(C(F)(F)F)Oc3ccccc3O2)c1
The inhibition of the first is lower: 0.1% for the first, 48.7% for the second.

First: Cc1ccc(NCC(=O)N/N=C\c2cccc(O)c2)cc1
Second: Cc1ccc(NCC(=O)N/N=C\c2ccc([N+](=O)[O-])o2)cc1
The inhibition of the first is higher: 18.7% for the first, -1.6% for the second.

Going from `O=C(COc1cccc(Cl)c1)N/N=C\c1cc2ccccc2nc1Cl` to `Cc1ccccc1OCC(=O)N/N=C/c1cc2ccccc2nc1Cl`, the inhibition rises from -3.2% to 9.1%.

Compared with `O=C(CN1CCCCC1)N/N=C/c1cc2ccccc2nc1Cl`, `Cc1ccc(S(=O)(=O)Nc2ccc3c(c2)nc(CN2CCCC2)n3C)cc1` is higher in inhibition: -10.7% for the first, -2.1% for the second.

Compared with `CC(=O)Nc1ccc(S(=O)(=O)N2CCN(C(=O)N3CCOCC3)CC2)cc1`, `O=c1c2ccccc2nc2ccc(N3CCOCC3)nn12` is lower in inhibition: 1.8% for the first, 0.2% for the second.

Compared with `O=C(CSCc1ccc(Cl)cc1)NCCSCc1ccco1`, `CCOc1ccc(S(=O)(=O)N(CC(=O)NC2CCCCC2C)Cc2ccco2)cc1` (stereo unspecified) is lower in inhibition: 4% for the first, 3.3% for the second.

Going from `O=C1NC(c2ccccc2)=C(c2nc3ccccc3s2)C(c2ccccc2)N1` (stereo unspecified) to `Cc1ccc(S(=O)(=O)/N=C(\c2ccccc2)N(C)S(=O)(=O)c2ccccc2)cc1`, the inhibition falls from 14.1% to -11.9%.

Going from `COC(=O)c1ccc2c(c1)N(C)C(=O)CS2` to `COC(=O)c1c(O)c2c([nH]c1=O)CCCC2`, the inhibition falls from 6.4% to -0.6%.

Compared with `O=C(Nc1ccc2c(c1)OCCO2)c1ccc(Br)s1`, `CC(=O)Nc1ccc2nc(NC(=O)COc3ccc([N+](=O)[O-])cc3)sc2c1` is higher in inhibition: -2.3% for the first, 9.4% for the second.

Going from `Cc1cc(C)c(S(=O)(=O)/N=C2\C=CC(=O)C(Cl)=C2)c(C)c1` to `Cc1cc(C)c(S(=O)(=O)Nc2cc(SCC(=O)O)c(O)c3ccccc23)cc1C`, the inhibition rises from -6.5% to 21.6%.

First: Cc1nc2sccn2c1-c1csc(NCc2ccccc2)n1
Second: Cc1ccnc(Nc2nc(-c3c(C)nc4sccn34)cs2)c1
The inhibition of the first is higher: 34.1% for the first, 19.1% for the second.

First: CCCCCn1c(CN2CC(C)OC(C)C2)nc2c1c(=O)n(C)c(=O)n2C (stereo unspecified)
Second: CCOc1cccc(C2c3c(oc4cc(C)c(C)cc4c3=O)C(=O)N2CCCN(C)C)c1 (stereo unspecified)
The inhibition of the first is higher: 8.9% for the first, -0.5% for the second.

Compared with `CCn1c(Cc2cccs2)nnc1SCC(=O)NC(C)(C)C`, `COCCn1c(Cc2ccccc2)nnc1SCC(=O)NC(C)(C)C` is higher in inhibition: -5.7% for the first, -1.6% for the second.

Going from `COC(=O)C1=C(C)NC2=C(C(=O)CCC2)C1c1cn(Cc2ccc(Br)cc2)nc1-c1ccccc1` (stereo unspecified) to `COc1ccc(CCn2c(=O)[nH]c3cc(C(=O)NCCc4ccccc4)ccc3c2=O)cc1OC`, the inhibition falls from 13.4% to -2.6%.

Compared with `COc1ccc(N2CCN(CCC3Oc4cc([N+](=O)[O-])ccc4NC3=O)CC2)cc1` (stereo unspecified), `COc1ccc([N+](=O)[O-])cc1COc1ccc2c(-c3ccccc3)cc(=O)oc2c1` is lower in inhibition: 38.8% for the first, -4.2% for the second.

Going from `Cc1cc(NC(=O)C2CC2)ncc1NC(=O)C12CC3CC(CC(C3)C1)C2` to `O=[N+]([O-])c1cccc(/C=N/NC2=NCCCCC2)c1`, the inhibition falls from 5.3% to -4.3%.

Compared with `CC1(c2ccc(Cl)cc2Cl)OCC(Cn2ccnc2)O1` (stereo unspecified), `CCOc1ccc(C(C)=O)cc1CSc1nnc(-c2cccs2)n1CC1CCCO1` (stereo unspecified) is higher in inhibition: 3.5% for the first, 10.7% for the second.

Going from `CC(C)(C)c1ccc(O)c(N=Cc2cc(Br)ccc2O)c1` to `Cc1cccc(C=Nc2ccc3c4c(cccc24)CC3)c1O`, the inhibition rises from 39.3% to 45.4%.

First: Cc1nnc(SCC(=O)NC2CCS(=O)(=O)C2)n1-c1ccccc1 (stereo unspecified)
Second: C=CCn1c(SCC(=O)c2ccc(NS(=O)(=O)c3ccccc3)cc2)nnc1-c1cccs1
The inhibition of the first is higher: -3.2% for the first, -16% for the second.

First: COc1ccc(S(=O)(=O)Nc2ccc(O)c(Sc3ncn[nH]3)c2)cc1
Second: CCOc1ccc(S(=O)(=O)Nc2ccc(O)c(Sc3ncn[nH]3)c2)cc1
The inhibition of the first is higher: 13% for the first, 2.5% for the second.

Going from `O=S(=O)(Nc1ccccc1O)c1cccc2cccnc12` to `Cc1ccc(S(=O)(=O)Nc2cccc3cccnc23)cc1`, the inhibition rises from 11.7% to 16.3%.

First: Cc1ccc(S(=O)(=O)Nc2ccc(O)c3ncccc23)cc1
Second: CCc1ccc(S(=O)(=O)Nc2cc(SCC(=O)O)c(O)c3ccccc23)cc1
The inhibition of the first is higher: 27.9% for the first, 7.4% for the second.

Going from `O=C(Sc1cccc2cccnc12)c1ccc(F)cc1` to `Cc1ccc2cccc(Oc3ccc([N+](=O)[O-])cc3[N+](=O)[O-])c2n1`, the inhibition rises from 11.3% to 23.3%.

Going from `CCC(Sc1ncccc1C(=O)O)C(=O)N1CCCC1` (stereo unspecified) to `Cc1cccc(COCC(CC(C)C)N2CCN(C(=O)c3ccc(C(F)(F)F)cc3)CCC2=O)c1` (stereo unspecified), the inhibition falls from -5.9% to -9%.

Going from `O=C(O)CC1SC(=O)N(Cc2ccccc2)C1=O` (stereo unspecified) to `O=C(CN1C(=O)C2C3C=CC(C4CC34)C2C1=O)NCc1ccco1` (stereo unspecified), the inhibition rises from 8.1% to 13%.

First: CC/C(CC(=O)C(F)(F)F)=N\NC(=O)/C(C#N)=C/N(C)C
Second: CCN(C#N)c1nc(NC(C)C)nc(NC(C)(C)C)n1
The inhibition of the first is lower: -0.8% for the first, 5.4% for the second.

First: CC(C)CC(N=Cc1c(O)c2ccccc2oc1=O)C(=O)O (stereo unspecified)
Second: CNc1nc(-c2c[nH]c3ccccc23)cs1
The inhibition of the first is higher: -10.2% for the first, -53.9% for the second.

Going from `COc1cc(C)ccc1OCCOCCOc1cccc2ccc(C)nc12` to `CCOCCn1c(=NC(=O)/C=C/c2ccccc2Cl)sc2cc(NC(C)=O)ccc21`, the inhibition falls from 8.5% to 2.9%.

Compared with `Cc1[nH]c(=S)sc1Cc1ccc(F)cc1`, `NC1CCCCC1N=Cc1c(O)n(CCc2ccc(F)cc2)c(=O)[nH]c1=O` (stereo unspecified) is lower in inhibition: 6.5% for the first, 2.4% for the second.

Going from `Nc1n[nH]c(-c2ccccc2[N+](=O)[O-])n1` to `O=C(CN1C(=O)C2C3CCC(C3)C2C1=O)NCc1ccco1` (stereo unspecified), the inhibition rises from -2.3% to 6.5%.

For `O=C(CC1Nc2cccc3cccc(c23)NC1=O)Nc1ccc(F)cc1` (stereo unspecified), the inhibition was 54% (active).
In the case of `C=CCn1c(=NC(=O)c2ccc(S(=O)(=O)N3CCCc4ccccc43)cc2)sc2cc(S(N)(=O)=O)ccc21`, the inhibition is reported as 59.2% (active).
`O=C(CNc1ccc2ccccc2c1)N/N=C/c1cc2ccccc2nc1Cl` was tested, and the inhibition was 67.5% (active).
For `Cc1ccc(NCC(=O)N/N=C/c2cc(O)ccc2[N+](=O)[O-])cc1`, the inhibition was 57.6% (active).
For `Cc1ccc(NCC(=O)N/N=C/c2cc3ccccc3nc2Cl)cc1`, the inhibition was 57.6% (active).
`C=CCNc1nc(-c2c(C)nc3sccn23)cs1` was tested, and the inhibition was 55.2% (active).
In the case of `CCn1c(Cc2ccccc2)nnc1SCC(=O)NC(C)(C)C`, the inhibition is reported as 52.9% (active).
In the case of `COc1ccc(OC)c(NC(=O)NC2(C(F)(F)F)Oc3ccccc3O2)c1`, the inhibition is reported as 58% (active).
For `Oc1ccc(Br)cc1C=Nc1ccc2c3c(cccc13)CC2`, the inhibition was 67.1% (active).
In the case of `O=S(=O)(Nc1cc(Sc2cccc3cccnc23)c(O)c2ccccc12)c1ccc(F)cc1`, the inhibition is reported as 51.1% (active).
In the case of `COc1ccc(S(=O)(=O)Nc2cc(Sc3ncn[nH]3)c(O)c3ccccc23)cc1`, the inhibition is reported as 72.4% (active).
In the case of `O=S(=O)(Nc1cc(Sc2cccc3cccnc23)c(O)c2ccccc12)c1ccccc1`, the inhibition is reported as 63.7% (active).
`Cc1ccc(OCCOc2cccc3ccc(C)nc23)c([N+](=O)[O-])c1` was tested, and the inhibition was 55% (active).
In the case of `Cc1ccc(OCCOCCn2cnc3ccccc3c2=O)c([N+](=O)[O-])c1`, the inhibition is reported as 52.1% (active).
In the case of `COc1ccc([N+](=O)[O-])cc1COc1cc(C)cc2oc(=O)cc(-c3ccccc3)c12`, the inhibition is reported as 58% (active).
In the case of `O=C(CN1C(=O)C2C3C=CC(C3)C2C1=O)NCc1ccco1` (stereo unspecified), the inhibition is reported as 57% (active).
